Sampled rows, rich in hits. Any-hit rate of the full collection: about 1.5%.
Mtb MenB inh: inhibitors of Mycobacterium tuberculosis MenB enzyme. P9WNP5. MenB enzyme assay, absorbance read-out. inhibition, % (no concentration beside the values). 0.43% of 100,000 active. AID 540299; in the data active = inhibition above about 21%, passing the limit was not always enough
MbtI inh: MbtI salicylate synthase inhibition. 0.89% of 100,000 active. purified MbtI enzyme, fluorescence intensity read-out. inhibition, % (concentration not given with the values). P9WFX0; in the data active = inhibition mostly above about 56%, no sharp cut-off; inactive = mostly below about 77%
Target sequence (P9WFX0 whole entry, looked up): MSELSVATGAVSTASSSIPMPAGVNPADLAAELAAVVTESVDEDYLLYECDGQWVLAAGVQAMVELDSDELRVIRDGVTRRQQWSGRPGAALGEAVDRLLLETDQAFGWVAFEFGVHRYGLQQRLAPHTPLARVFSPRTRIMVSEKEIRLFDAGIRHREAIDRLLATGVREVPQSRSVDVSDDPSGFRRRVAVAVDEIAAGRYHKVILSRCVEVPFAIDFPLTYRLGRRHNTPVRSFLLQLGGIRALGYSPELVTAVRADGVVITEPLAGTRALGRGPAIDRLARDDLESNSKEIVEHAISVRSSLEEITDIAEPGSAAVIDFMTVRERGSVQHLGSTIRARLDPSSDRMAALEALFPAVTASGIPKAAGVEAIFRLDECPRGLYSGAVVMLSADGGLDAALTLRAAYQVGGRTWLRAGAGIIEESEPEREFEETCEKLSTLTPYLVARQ
Polio RdRp inh: inhibitors of poliovirus RNA polymerase binding and polymerization | poliovirus polymerase elongation, fluorescence polarization; active compounds read low | % elongation, % (compound at 16.7 µg/mL) | 0.66% of 150,000 active | AID 588519; in the data active = % elongation below about 90%
* marks the source's active call; other numbers are inactive results; i = inactive; · = no result shown; + = active, no number.

SMILES	Mtb MenB inh	MbtI inh	Polio RdRp inh
COc1ccc(CCNC(=O)CSc2c3c(nc4cc(Cl)ccc24)CCCC3)c(OC)c1	-17	10	99
COc1ccc(S(=O)(=O)N(CC(=O)Nc2ccc3c(c2)OCCO3)c2ccccc2)cc1OC	0	-15	100
CC(=O)N(CCC(Cc1ccccc1)c1ccc2c(c1)OCO2)Cc1ccc2c(c1)OCO2 (stereo not given)	-7	·	101
CCOC(=O)C1CSC(CC(=O)Nc2ccccc2)C(=O)N1 (stereo not given)	·	-6	·
CCOc1ccccc1CNc1nc2nc(C)c(CC(=O)OC)c(=O)n2[nH]1	·	·	111
S=C1NC2(CCCC2)Nc2ccccc21	-73	31	93
O=C(O)C1C2C=CC3(CN(c4ccc(Cl)c(F)c4)C(=O)C13)O2 (stereo not given)	8	·	100
CCOC(=O)c1c(C)oc2nc(C)nc(NCCc3ccc(OCC)c(OCC)c3)c12	·	·	100
CCCCN(CC)c1nc(N)c(C#N)c(CC#N)c1C#N	-13	-54	143
CCOC(=O)Cn1cnc2sc(C(=O)OCC)c(C)c2c1=O	48*	16	102
c1ccc(CSc2nncn3c2cc2sccc23)cc1	-106	5	102
COC(=O)c1c(-c2cccs2)csc1NC(=O)c1ccc(OC)c(OC)c1	·	·	69*
Cc1ccsc1C(=O)Oc1ccc(F)cc1	·	-11	102
O=C(O)c1nccnc1C(=O)Nc1ccc(N2CCOCC2)cc1	-10	5	101
CC1CCN(C(c2ccc(F)cc2)c2sc3ncnn3c2O)CC1 (stereo not given)	-21	9	105
O=C(Nc1nnc(N2CCCCC2)s1)NC12CC3CC(CC(C3)C1)C2	-20	-10	103
CC(C)c1ccc(NC(=O)c2cccnc2Cl)cc1	-13	-1	103
Cc1noc(C)c1COc1cccc(C(=O)N2CCC(C(N)=O)CC2)c1	-7	14	104
CCCCNC(=O)c1nn(-c2ccc(C)cc2)c(=O)n(C)c1=O	·	·	105
CCn1c(O)c(N=NC(N)=S)c2ccccc21	-66	78	76*
CC(OC(=O)c1cccn1C)C(=O)Nc1ccc(Cl)cc1 (stereo not given)	-14	-4	113
N#CSc1ccc2nc(N)sc2c1	1	53*	94
CC(C)n1cn[nH]c1=S	-23	59*	96
NC(=O)/C=C/C(=O)Nc1ccc2c(c1)OCO2	0	101*	101
O=C(O)Cc1ccc(NCc2ccc(Br)cc2)cc1	4	66*	102
SMILES	Mtb MenB inh	MbtI inh	Polio RdRp inh
O=C(Cn1nnc(-c2ccncc2)n1)N(C1CCCCC1)C1CCCCC1	+	0	104
COc1ccc(/C=C/C(=O)Nc2ccccc2)cc1	3	13	101
Cc1ccc(S(=O)(=O)n2nc(-c3ccccc3)nc2NCc2ccc(Cl)cc2)cc1	·	·	106
CCn1c(CCC(=O)O)nc2cc(S(N)(=O)=O)ccc21	-65	92	64*
C#CCSc1nc2ccccc2c(=O)[nH]1	-30	87	100
CCn1c(-c2ccccc2)n[nH]c1=S	-17	24	101
Cc1cc(C)cc(NC(=O)CCCn2c(=O)c3cccn3c3cccnc32)c1	0	-9	103
CCOC(=O)c1c(-c2ccccc2)csc1NC(=O)C1CC1	·	-4	103
NC(=O)c1c(NC(=O)Nc2ccccc2)sc2c1CCCC2	-3	·	107
O=C1NN(c2ccccc2)C(=O)/C1=C/c1ccc(Br)cc1	79*	·	98
O=C(N/N=C1/C(=O)c2cccc3cccc1c23)c1ccncc1	-32	3	89*
CC(Nc1ccc(-n2cnnn2)cc1)C(=O)Nc1ccc2c(c1)OCCO2 (stereo not given)	-12	-14	102
CC(C)C(=O)NCCc1c[nH]c2ccccc12	-9	-24	101
Cc1nn(-c2ccccc2)c2c1CC1(C(=O)NC(=O)c3ccccc31)C1CCCN21 (stereo not given)	11	35	83*
CCNC(=S)NCc1ccc2c(c1)OCO2	-26	-9	106
C=CCNC(=O)COc1ccc2c(C)cc(=O)oc2c1	5	136	98
CCCc1ccc(OC(C)C(=O)Nc2sc3c(c2C(=O)OC)CCCCC3)cc1 (stereo not given)	·	·	86*
Cc1ccc(Nc2nc(N)nc(CSc3cc(C)c4ccccc4n3)n2)cc1	-11	44	152
S=C(c1ccc(Br)cc1)N1CCCC1	-7	·	103
COc1ccc(CCNC(=O)CC#N)cc1OC	·	-3	105
O=C(Nc1ccc(N2CCOCC2)cc1)C1=NCCN1	-18	-7	63*
O=C(CC12CC3CC(CC(C3)C1)C2)NCC(=O)N1CCCC1	-16	-14	86*
O=C1N=c2ccccc2=C1c1c(O)n(-c2cccc(Br)c2)[nH]c1=O	9	·	97
COc1cc2ccc(=O)oc2c(OC2OC(CO)C(O)C(O)C2O)c1O (stereo not given)	-36	·	103
O=C(NC(=S)SCc1ccc(Cl)cc1)c1ccccc1	·	-2	103
SMILES	Mtb MenB inh	MbtI inh	Polio RdRp inh
Cc1ccc(NC(=O)CSC(=N)N)cc1	1	12	102
CC(=O)N1CCN(c2ccc(N)cc2)CC1	30*	·	103
CC(C)C1C(=O)Nc2ccc(S(=O)(=O)NCCc3ccccc3)cc21 (stereo not given)	-6	-35	101
CCN(CC)C(=O)Cn1nnc(-c2ccccc2)n1	8	-5	100
O=C(COc1ccc2c3c(c(=O)oc2c1)CCCC3)Nc1cccc(Br)c1	·	12	102
CCN(CC)C(=O)Cn1c(C)c(/C=C/C2=CCN(C)CC2)c2ccccc21	-44	16	109
C=CCn1c(CNC(=O)c2ccccc2)n[nH]c1=S	-36	13	104
c1cncc(CNCCN2CCOCC2)c1	65*	-8	102
Nc1nc2ccc(SC(F)F)cc2s1	0	4	97
CC(C)(C)OC(=O)NCc1ccc(C(=O)O)cc1	-27	0	99
COc1ccc(CCNc2nc(C)nc3c2nnn3Cc2ccccc2)cc1OC	39*	-3	100
Oc1ccc(C(=S)N2CCN(c3cccc(Cl)c3)CC2)cc1	-40	59*	102
Cn1c(=O)sn(-c2ccccc2)c1=O	3	100*	96
S=C(NCC1CCCO1)NC1CC1 (stereo not given)	-6	-11	101
COc1ccc(CSc2nnc(C)s2)cc1F	56*	0	102
NC(=O)n1c(CCC(=O)O)nc2sc3c(c2c1=O)CCC3	-28	21	85*
Cc1ccc(NCn2c(=O)oc3ccccc32)cc1	4	-5	100
Cc1ccc(-c2nc(-c3ccc(C)cc3)[nH]c(=O)n2)cc1	-30	-1	101
O=C(Cn1cc(SCc2ccc(C(F)(F)F)cc2)c2ccccc21)N1CCCCCC1	·	·	115
CN(C)C(=S)c1nc2ccccc2s1	-50	45	99
O=C1CC(Sc2ccc(Cl)cc2)C(=O)N1c1ccc(Br)cc1 (stereo not given)	1	·	107
NC(=S)NN=C1C2CC3CC(C2)CC1C3	-20	51	82*
S=C(SN1CCOCC1)N1CCOCC1	-69	·	77*

Screening data as filed in PubChem BioAssay.
